# Values joined by “and” are separate entries in the source; they are usually repeats but may differ in a detail not shown here. Equal entries are not always repeated. Results filed as inconclusive are left out. Active and inactive are the calls of the source. Unless noted, calls follow the shape of the dose curve; as a rule, active = well fitted curve in either direction with a large enough effect (not every such curve was filed as active); inconclusive = small, poorly fitted or top-dose-only effect, or another doubt; inactive = flat fitted curve, though single readings scatter.
# System: not listed separately
# Assay: Stat Signaling Pathway (AID 446);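 also: ME-180 cervical cancer cells given 40 pM IL-6 alongside compound; SIE-controlled beta-lactamase reporter measured as 460/530 nm FRET emission ratio; % is scaled to controls: 0 for no effect and ±100 for the full control effect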
# Settings: ME-180 (cervical carcinoma) SIE beta-lactamase reporter, IL-6 stimulated, 5 h; at 38 µM (top of the series) unless noted
# Method in brief: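 Overnight-plated ME-180 cells bearing a STAT Inducible Element beta-lactamase reporter; 5 h co-exposure to compound and 40 pM IL-6; values normalized to 300 pM IL-6 and 125 nM JAK inhibitor controls.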
row,SMILES,"activity, negative = inhibition"
1,CCCn1c(C)c(C(=O)c2ccc3ccccc3c2)c2ccccc21,-13.9% (inactive)
2,Cc1c2ccncc2c(C)c2c1[nH]c1ccccc12,128% [activator] [at 17.2 µM] (active) and 142% [activator] [at 17.2 µM] (active)
3,NCCCP(=O)(O)O,26.4% (inactive)
4,Clc1ccc(N2C[C@H]3CC[C@@H](C2)N3)nn1,37.1% (inactive)
5,COc1ccc(OC)c(C(O)C(C)N)c1 (stereo unspecified),2.12% [at 17.2 µM] (inactive)
6,CCCN(CCC)C1Cc2cc(OC)c(OC)cc2C1,21.3% (inactive)
7,NC(N)=NOCC[C@H](N)C(=O)O,4.59% [at 17.2 µM] (inactive)
8,CN1[C@@H]2CC[C@H]1CC(OC(=O)C1C=Nc3ccccc31)C2 (stereo partly specified),3.6% [at 17.2 µM] (inactive)
9,CC(C)NP(=O)(NC(C)C)OP(=O)(NC(C)C)NC(C)C,-17.3% (inactive)
10,Clc1cc(I)cc(Cl)c1NC1=NCCN1,-14.2% (inactive)
11,CCCn1c(=O)c2[nH]c(C3CCCC3)nc2n(CCCOC(=O)c2ccc(S(=O)(=O)F)cc2)c1=O,-25.7% (inactive)
12,CN1CCC(c2c[nH]c3ccc(O)cc23)CC1,-0.0693% (inactive)
13,CP(=O)(O)C1=CCNCC1,-9.22% (inactive)
14,CC(C)[C@@]1(NC(=O)[C@@H]2C[C@@H]3c4cccc5[nH]cc(c45)C[C@H]3N(C)C2)O[C@@]2(O)[C@@H]3CCCN3C(=O)[C@H](Cc3ccccc3)N2C1=O,-26.4% [at 17.2 µM] (inactive)
15,Cc1[nH]c2ccc(O)cc2c1CCN,6.41% (inactive)
16,CN1CCc2cc(O)cc3c2[C@H]1Cc1ccc(O)c(O)c1-3,-18.2% (inactive)

row,SMILES,"activity, negative = inhibition"
1,O=S(=O)(O)c1cc(O)ccc1O,11.9% [at 17.2 µM] (inactive)
2,CCC1(C)CC(=O)NC(=O)C1,-0.442% [at 17.2 µM] (inactive)
3,CCCN(CCC)[C@H]1CCc2c(F)ccc(O)c2C1,3.16% (inactive) and 1.48% (inactive)
4,c1ccc2cc(CC3=NCCN3)ccc2c1,-3.81% (inactive)
5,C[C@H](N)CN1CCc2ccc(Br)cc21,-29.5% (inactive)
6,CCCN(CCC)CCc1c[nH]c2ccc(C(N)=O)cc12,22.9% (inactive)
7,C[C@@H]1[C@@H]2Cc3ccc(O)cc3[C@@]1(C)CCN2CC1CC1,-18.1% (inactive)
8,C[C@@H](Cc1ccccc1)NCCC(c1ccccc1)c1ccccc1,-3.28% [at 17.2 µM] (inactive)
9,O=[N+]([O-])c1ccc2nc(N3CCNCC3)ccc2c1,2.58% (inactive)
10,O=S1(=O)N(CCN2CC=C(c3c[nH]c4cc(F)ccc34)CC2)c2cccc3c2N1CCC3,22.3% (inactive)
11,NC(=O)c1cc(N2CC2)c([N+](=O)[O-])cc1[N+](=O)[O-],19.5% (inactive)
12,C[N+](C)(C)CC#CCOC(=O)Nc1cccc(Cl)c1,-8.8% (inactive)
13,Nc1ccc(CCN2CCN(c3cccc(C(F)(F)F)c3)CC2)cc1,-17.7% (inactive)
14,O=[N+]([O-])c1cc(O)c(O)c([N+](=O)[O-])c1,48.1% (inactive)
15,NNC(N)=O,1.85% (inactive)

# Biological target: Glucocorticoid receptor (Homo sapiens) (UniProt P04150)
# Assay: GR-GFP Redistribution (AID 450;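 active = compounds whose dose series gives a full or clear partial fitted curve of increased nuclear translocation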; also: potency is read from the fitted curve at half-maximal effect)
# Settings: U2OS GR-GFP nuclear translocation, laser cytometry, 2 h
# Sequence of Glucocorticoid receptor (Homo sapiens) (P04150 whole entry, looked up): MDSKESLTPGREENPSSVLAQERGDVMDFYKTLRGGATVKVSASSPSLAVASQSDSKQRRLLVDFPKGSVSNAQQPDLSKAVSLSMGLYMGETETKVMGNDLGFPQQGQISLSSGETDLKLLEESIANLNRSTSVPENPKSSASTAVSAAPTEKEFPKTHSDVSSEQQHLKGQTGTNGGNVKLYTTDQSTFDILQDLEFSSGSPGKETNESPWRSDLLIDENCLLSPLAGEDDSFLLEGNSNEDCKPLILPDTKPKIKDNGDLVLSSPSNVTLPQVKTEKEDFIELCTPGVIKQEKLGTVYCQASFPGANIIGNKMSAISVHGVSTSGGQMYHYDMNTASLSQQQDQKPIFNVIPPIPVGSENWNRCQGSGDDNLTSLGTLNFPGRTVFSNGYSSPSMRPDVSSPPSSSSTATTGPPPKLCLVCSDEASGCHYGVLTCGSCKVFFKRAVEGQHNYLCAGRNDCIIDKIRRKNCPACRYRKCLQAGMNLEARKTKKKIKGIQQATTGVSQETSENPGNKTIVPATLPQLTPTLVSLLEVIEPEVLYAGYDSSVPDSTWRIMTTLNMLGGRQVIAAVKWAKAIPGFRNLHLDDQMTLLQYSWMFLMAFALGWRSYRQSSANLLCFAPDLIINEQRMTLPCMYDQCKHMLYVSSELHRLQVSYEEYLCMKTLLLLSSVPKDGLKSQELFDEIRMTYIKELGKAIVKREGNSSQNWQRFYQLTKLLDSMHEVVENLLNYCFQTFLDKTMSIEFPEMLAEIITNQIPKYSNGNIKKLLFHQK
row,SMILES,Potency
1,CCCn1c(C)c(C(=O)c2ccc3ccccc3c2)c2ccccc21,> 46 µM (inactive)
2,Cc1c2ccncc2c(C)c2c1[nH]c1ccccc12,> 46 µM (inactive) and > 20.6 µM (inactive)
3,Clc1ccc(N2C[C@H]3CC[C@@H](C2)N3)nn1,> 46 µM (inactive)
4,COc1ccc(OC)c(C(O)C(C)N)c1 (stereo unspecified),> 20.6 µM (inactive)
5,CCCN(CCC)C1Cc2cc(OC)c(OC)cc2C1,> 46 µM (inactive)
6,NC(N)=NOCC[C@H](N)C(=O)O,> 46 µM (inactive) and > 20.6 µM (inactive)
7,CC(C)NP(=O)(NC(C)C)OP(=O)(NC(C)C)NC(C)C,> 46 µM (inactive)
8,CCCn1c(=O)c2[nH]c(C3CCCC3)nc2n(CCCOC(=O)c2ccc(S(=O)(=O)F)cc2)c1=O,> 46 µM (inactive)
9,CN1CCC(c2c[nH]c3ccc(O)cc23)CC1,> 46 µM (inactive)
10,CP(=O)(O)C1=CCNCC1,> 46 µM (inactive)
11,Cc1[nH]c2ccc(O)cc2c1CCN,> 46 µM (inactive)
12,CCCN(CCC)[C@H]1CCc2c(F)ccc(O)c2C1,> 46 µM (inactive)
13,C[C@H](N)CN1CCc2ccc(Br)cc21,> 46 µM (inactive)
14,CCCN(CCC)CCc1c[nH]c2ccc(C(N)=O)cc12,> 46 µM (inactive)
15,C[C@@H]1[C@@H]2Cc3ccc(O)cc3[C@@]1(C)CCN2CC1CC1,> 46 µM (inactive)
16,O=S1(=O)N(CCN2CC=C(c3c[nH]c4cc(F)ccc34)CC2)c2cccc3c2N1CCC3,> 46 µM (inactive)
17,NC(=O)c1cc(N2CC2)c([N+](=O)[O-])cc1[N+](=O)[O-],> 46 µM (inactive)
18,C[N+](C)(C)CC#CCOC(=O)Nc1cccc(Cl)c1,> 46 µM (inactive)
19,Nc1ccc(CCN2CCN(c3cccc(C(F)(F)F)c3)CC2)cc1,> 46 µM (inactive)
20,NNC(N)=O,> 46 µM (inactive)
